± gives the standard deviation of the averaged measurements.
How the values were obtained:
[1] = test system: DLD1; test: cell viability (CellTiter-Glo) relative to plate median (fraction of plate median); higher = more viable cells; conditions: 5 µM; treatment time 24 h; reporter: 7TFP
In short: (§1)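 For this screen, colorectal cancer cell lines carrying stable lentiviral TCF/Wnt firefly luciferase reporters, either 7TFP or TCF4/Wnt, were seeded into 384-well plates. A day's wait of 24 h preceded addition of library compounds at a final 5 µM, which stayed on the cells for 24 h. Firefly luciferase or CellTiterGlo luminescence, read on parallel plates, was normalised to the plate median per well, and the reported value is the mean of two independent replicates.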

[2] = test system: HCT116; test: as above; conditions: 5 µM; treatment time 24 h; reporter: TCF4/Wnt
In short: as §1

[3] = test system: SW480; test: as above; conditions: 5 µM; treatment time 24 h; reporter: 7TFP
In short: as §1

[4] = test system: DLD1; test: TCF/Wnt firefly luciferase reporter signal relative to plate median (fraction of plate median); higher = higher Wnt reporter signal; conditions: 5 µM; treatment time 24 h; reporter: 7TFP
In short: as §1

[5] = test system: SW480; test: as above; conditions: 5 µM; treatment time 24 h; reporter: 7TFP
In short: as §1

Row | Structure (SMILES) | cell viability [1] | cell viability [2] | cell viability [3] | TCF/Wnt firefly luciferase reporter signal [4] | TCF/Wnt firefly luciferase reporter signal [5]
1 | O=C(O)c1ccc2c(c1)OCO2 | 0.927 ± 0.12 | 1.09 ± 0.078 | 0.948 ± 0.033 | 0.927 ± 0.022 | 0.866 ± 0.12
2 | COC1=C[C@@H](C)[C@@H]2C[C@H]3OC(=O)C[C@H]4C(C)=C(OC)C(=O)[C@H]([C@@]2(C)C1=O)[C@@]34C | 0.975 ± 0.064 | 0.972 ± 0.054 | 0.979 ± 0.044 | 1.025 ± 0.0071 | 1
3 | CC1=NN(c2ccccc2)C(=O)C1 | 1.03 ± 0.054 | 0.921 ± 0.021 | 1.03 ± 0.06 | 0.979 ± 0.14 | 1.01 ± 0.025
4 | COC1=CC(=O)C(O)=C/C1=C\C=C\c1ccccc1 | 1 ± 0.013 | 1.06 ± 0.12 | 1 ± 0.057 | 1.1 ± 0.064 | 0.905 ± 0.1
5 | O=C(O)C(S)C(S)C(=O)O (stereo not given) | 1.04 ± 0.05 | 1.03 ± 0.099 | 1.01 ± 0.096 | 0.904 ± 0.1 | 1.004 ± 0.0078
6 | C/C=C/C=C/C1C=CC2CC(C)CCC2C1(C)/C(O)=C1/C(=O)NC(C(C)O)C1=O (stereo not given) [Altersetin] | 1 ± 0.023 | 0.974 ± 0.018 | 1 ± 0.011 | 1 ± 0.043 | 0.923 ± 0.052
7 | O=c1[nH]cc(F)c(=O)[nH]1 | 1.03 ± 0.083 | 0.905 ± 0.054 | 1.11 ± 0.014 | 1.01 ± 0.13 | 0.9685 ± 0.0064
8 | CC[C@]12CCCN3CCc4c(n(c5ccccc45)[C@@](O)(C(=O)OC)C1)[C@@H]32 | 1.02 ± 0.047 | 0.953 ± 0.096 | 1.03 ± 0.014 | 0.981 ± 0.11 | 0.971
9 | COC(=O)[C@]1(C)CCC[C@]2(C)c3ccc(C(C)C)cc3C(=O)CC12 (stereo not given in full) | 1.1 ± 0.13 | 1.03 ± 0.081 | 1.05 ± 0.028 | 1.07 ± 0.25 | 1.07
10 | CC(=O)N1CCCC(N)C1=O (stereo not given) [N-Acetyl-3-amino-2-piperidinon] | 0.974 ± 0.079 | 0.871 ± 0.021 | 0.946 ± 0.015 | 0.821 ± 0.13 | 0.851 ± 0.044
11 | NCc1ccc(S(N)(=O)=O)cc1 | 0.962 ± 0.023 | 1 ± 0.069 | 0.991 ± 0.042 | 1.03 ± 0.17 | 1.12 ± 0.078
12 | COc1c2occc2cc2ccc(=O)oc12 | 1.04 ± 0.05 | 1.02 ± 0.089 | 1.05 ± 0.014 | 1.09 ± 0.21 | 1.1 ± 0.057
13 | Cn1c(=O)[nH]c2[nH]cnc2c1=O | 1.02 ± 0.042 | 1.04 ± 0.14 | 1.04 ± 0.072 | 0.964 ± 0.011 | 0.992 ± 0.025
14 | CCn1cc(C(=O)O)c(=O)c2ccc(C)nc21 | 0.975 ± 0.16 | 0.9905 ± 0.0078 | 0.975 ± 0.016 | 1.07 ± 0.12 | 1.02 ± 0.028
15 | O=c1c(O)c(-c2ccc(O)c(O)c2)oc2c(O[C@@H]3O[C@H](CO)[C@@H](O)[C@H](O)[C@H]3O)c(O)cc(O)c12 | 0.99 ± 0.057 | 0.905 ± 0.22 | 0.976 ± 0.033 | 1.1 ± 0.078 | 0.997 ± 0.061
16 | C[C@@H]1CC[C@@]2(OC1)O[C@H]1C[C@H]3[C@@H]4CC[C@@H]5C[C@@H](O)CC[C@]5(C)[C@H]4CC[C@]3(C)[C@H]1[C@@H]2C | 0.993 ± 0.038 | 1.09 ± 0.05 | 1.01 ± 0.05 | 0.956 ± 0.09 | 1.04 ± 0.071
17 | O=C(Oc1cccc2cccnc12)c1ccccc1 | 0.999 ± 0.044 | 0.891 ± 0.029 | 1.03 ± 0.035 | 0.856 ± 0.071 | 0.871 ± 0.025
18 | COC1C(OC(C)=O)C(C)OC(OC2C(Oc3cccc4c(OC(C)=O)c5c(=O)oc6ccc(C)c7c(=O)oc(c34)c5c67)OC(C)C(OC(C)=O)C2OC(C)=O)C1OC(C)=O (stereo not given) [Chartreusin-pentaacetate] | 0.99 ± 0.028 | 1.04 ± 0.14 | 0.932 ± 0.03 | 1.095 ± 0.0071 | 1.1 ± 0.11
19 | O=C(Oc1cc(OC(=O)c2ccccc2)c2c(c1)O[C@H](c1ccc(OC(=O)c3ccccc3)c(OC(=O)c3ccccc3)c1)[C@@H](OC(=O)c1ccccc1)C2)c1ccccc1 | 1.04 ± 0.059 | 1.065 ± 0.0071 | 1.06 ± 0.071 | 0.978 ± 0.046 | 0.972 ± 0.016
20 | CC1CCC(NC(=O)N(CCCl)N=O)CC1 (stereo not given) | 1.01 ± 0.059 | 1.02 ± 0.071 | 1.015 ± 0.0071 | 1.08 ± 0.035 | 1.16 ± 0.028
21 | Cc1cccc(Nc2cc(Cl)nc(SCC(=O)O)n2)c1C | 0.964 ± 0.021 | 0.999 ± 0.044 | 0.9325 ± 0.0064 | 1.09 ± 0.014 | 1.085 ± 0.0071
22 | CCCCCCCCCCCCCc1ccco1 | 1.05 | 1.03 ± 0.021 | 1.02 ± 0.021 | 0.964 ± 0.14 | 0.987 ± 0.12
23 | CC(C)NCC(O)COc1ccc(CC(N)=O)cc1 (stereo not given) | 1.07 ± 0.057 | 0.932 ± 0.016 | 1.02 ± 0.066 | 0.971 ± 0.055 | 1.07 ± 0.064
24 | COc1ccccc1N1CCN(CCCNc2cc(=O)n(C)c(=O)n2C)CC1 | 0.938 ± 0.037 | 0.885 ± 0.018 | 0.93 ± 0.025 | 1.03 ± 0.05 | 0.953 ± 0.081
25 | CC1(C)CC[C@]2(C(=O)O)CC[C@]3(C)C(=CCC4[C@@]5(C)CC[C@@H](O)C(C)(C)C5CC[C@]43C)C2C1 (stereo not given in full) | 0.967 ± 0.032 | 1.11 ± 0.092 | 1.08 ± 0.014 | 0.955 ± 0.093 | 0.9805 ± 0.005
26 | CC(=O)O[C@H]1CC[C@]2(C)[C@H]3CC[C@]4(C)C(=CC[C@@]5(C(=O)O)CCC(C)(C)C[C@H]54)[C@]3(C)CC[C@H]2C1(C)C [3-Acetylaleuritolic acid] | 1.01 ± 0.11 | 1.04 ± 0.11 | 1.01 ± 0.044 | 0.879 ± 0.0085 | 1.02 ± 0.06
27 | C[C@]12CC[C@@H]3c4ccc(O)cc4CC[C@H]3[C@@H]1CCC2=O | 0.894 ± 0.038 | 1.05 ± 0.057 | 0.995 ± 0.064 | 1.15 ± 0.064 | 1.07 ± 0.085
28 | COc1ccc(/C=C/C(=O)c2ccc(O)cc2O)cc1OC | 0.955 ± 0.046 | 1.04 ± 0.035 | 1.08 ± 0.042 | 1.03 | 0.986 ± 0.062
29 | O=C1c2ccc(O)c(O)c2C(=O)c2c(O)ccc(O)c21 | 0.966 ± 0.048 | 0.877 ± 0.023 | 0.964 ± 0.03 | 1.09 ± 0.092 | 1.1 ± 0.085
30 | CC(C(=O)O)c1ccc(-c2ccccc2)c(F)c1 (stereo not given) | 1.09 ± 0.11 | 1.11 ± 0.078 | 1.04 | 1.07 ± 0.014 | 1.02 ± 0.035
